Source: the supplement of paper PMC12494721
Counter-ions that a name gives are not always drawn.

Each compound was assayed on Klebsiella aerogenes DSM 30053 (assay: fold change of Putrescine concentration vs plate DMSO controls (fold change (ratio)); higher = more amine produced, active = hit call of the paper (significant change in both replicates, either direction)). Details: 20 µM; incubation time: 27 h, anaerobic, 37 °C.
How it was run: (§1)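 Amines were quantified by LC–triple-quadrupole MS in dynamic MRM mode against external calibration curves, with drift correction within each batch. The samples were whole anaerobic mGAM cultures of four gut bacterial strains, grown for 27 h at 37 °C in 80 µL wells and extracted with cold acetonitrile/methanol with 0.1% formic acid, then centrifuged. Values are reported as fold change over DMSO controls on the same plate. The mean of 2 biological replicates is given.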

| Structure (SMILES) | fold change of Putrescine concentration |
| --- | --- |
| C=C[C@H]1CN2CC[C@H]1C[C@H]2[C@H](OC(=O)OCC)c1ccnc2ccc(OC)cc12 [Quinine ethyl carbonate] | 0.985 (inactive) |
| S=C(NC1CCCCC1)N1CCC(c2cnc[nH]2)CC1 [Thioperamide maleate] | 1.02 (inactive) |
| N#Cc1sc2c(=O)c3ccccc3c(=O)c=2sc1C#N | 1.01 (inactive) |
| CC(=O)OC1CN2CCC1CC2 (centres undefined) [Aceclidine hydrochloride] | 0.959 (inactive) |
| C1=Cc2cccc3cccc1c23 [Acenaphthylene] | 1 (inactive) |
| CS(=O)(=O)c1ccc(C(=O)C2C(=O)CCCC2=O)c([N+](=O)[O-])c1 | 0.946 (inactive) |
| CCN(CC)CCOC(=O)C(O)(c1ccccc1)c1ccccc1 [Benactyzine hydrochloride] | 0.992 (inactive) |
| c1ccc2c(c1)Nc1ccccc1S2 [Phenothiazine] | 0.953 (inactive) |
| CCC1(C)CC(=O)NC(=O)C1 [Bemegride] | 0.981 (inactive) |
| CNC(=O)/C=C(\C)OP(=O)(OC)OC | 0.986 (inactive) |
| CC[N+]1(C)CCCC(OC(=O)C(O)(c2ccccc2)c2ccccc2)C1 (centres undefined) [Pipenzolate bromide] | 1 (inactive) |
| CC(C)(C)c1ccc(CSc2cnn(C(C)(C)C)c(=O)c2Cl)cc1 | 1.01 (inactive) |
| CSc1nc(NC(C)C)nc(NC(C)C)n1 | 1.04 (inactive) |
| O=C(Nc1ccc(F)cc1F)c1cccnc1Oc1cccc(C(F)(F)F)c1 | 0.995 (inactive) |
| O=C(CCCN1CCC2(CC1)C(=O)NCN2c1ccccc1)c1ccc(F)cc1 [Spiperone] | 1.01 (inactive) |
| CCOCN(C(=O)CCl)c1c(C)cccc1CC | 0.941 (inactive) |
| ClC1C(Cl)C(Cl)C(Cl)C(Cl)C1Cl (centres undefined) | 1 (inactive) |
| CCSC(C)CC1CC(=O)C(/C(CC)=N/OC/C=C/Cl)=C(O)C1 (mixture of isomers) | 0.996 (inactive) |
| O=P1(N(CCCl)CCCl)NCCCO1 (centres undefined) [Cyclophosphamide] | 1.01 (inactive) |

| Structure (SMILES) | fold change of Putrescine concentration |
| --- | --- |
| CN1[C@@H]2C[C@@H](OC(=O)[C@H](CO)c3ccccc3)C[C@H]1[C@@H]1O[C@@H]12 [Scopolamine hydrochloride] | 0.965 (inactive) |
| COP(=S)(OC)SCN1C(=O)c2ccccc2C1=O | 1.01 (inactive) |
| CC(C)N(C)S(=O)(=O)NC(=O)c1cc(-n2c(=O)cc(C(F)(F)F)n(C)c2=O)c(F)cc1Cl | 0.985 (inactive) |
| CN/C(=N/CC1CCOC1)N[N+](=O)[O-] (centres undefined) | 1.02 (inactive) |
| CC(=O)O[C@H]1C[C@H](O[C@H]2[C@@H](O)C[C@H](O[C@H]3[C@@H](O)C[C@H](O[C@H]4CC[C@@]5(C)[C@H](CC[C@@H]6[C@@H]5C[C@@H](O)[C@]5(C)[C@@H](C7=CC(=O)OC7)CC[C@]65O)C4)O[C@@H]3C)O[C@@H]2C)O[C@H](C)[C@H]1O[C@@H]1O[C@H](CO)[C@@H](O)[C@H](O)[C@H]1O [Lanatoside C] | 0.991 (inactive) |
| NC(=O)C[S+]([O-])C(c1ccccc1)c1ccccc1 (centres undefined) [Modafinil] | 0.987 (inactive) |
| CCn1cc(C(=O)O)c(=O)c2cc3c(cc21)OCO3 [Oxolinic acid] | 1.08 (inactive) |
| c1ccc2c(c1)cc1ccc3cccc4ccc2c1c34 [Benzo[a]pyrene] | 1.01 (inactive) |
| CCNC(=O)NC(=O)/C(C#N)=N/OC | 1.02 (inactive) |
| CNC(=O)Oc1ccc2c(c1)[C@]1(C)CCN(C)[C@@H]1N2C [Eserine hemisulfate salt] | 0.996 (inactive) |
| Oc1ccc2c3c1O[C@H]1[C@@H](O)CC[C@@]4(O)[C@@H](C2)N(CC2CCC2)CC[C@]314 [Nalbuphine hydrochloride] | 1.01 (inactive) |
| CON(C)C(=O)Nc1ccc(Cl)c(Cl)c1 | 1.02 (inactive) |
| C=CC(N)=O [Acrylamide] | 0.987 (inactive) |
| Nc1ccncc1 [Dalfampridine] | 0.989 (inactive) |
| CC(=O)O[C@H]1C[C@@H]2CC[C@@H]3[C@H](CC[C@@]4(C)[C@H]3C[C@H]([N+]3(C)CCCCC3)[C@@H]4OC(C)=O)[C@@]2(C)C[C@@H]1[N+]1(C)CCCCC1 [Pancuronium bromide] | 0.983 (inactive) |
| CC(C)(C)C(O)(CCc1ccc(Cl)cc1)Cn1cncn1 (centres undefined) | 1.03 (inactive) |
| CCNC1(c2cccs2)CCCCC1=O (centres undefined) [Tiletamine hydrochloride] | 1.01 (inactive) |
| COc1ccc(OC)c(C(O)C(C)N)c1 (centres undefined) [Methoxamine hydrochloride] | 1 (inactive) |

Each compound was assayed on Escherichia coli IAI1 (assay: fold change of Cadaverine concentration vs plate DMSO controls (fold change (ratio)); higher = more amine produced, active = hit call of the paper (significant change in both replicates, either direction)). Details: 20 µM; incubation time: 27 h, anaerobic, 37 °C.
How it was run: as §1

| Structure (SMILES) | fold change of Cadaverine concentration |
| --- | --- |
| C=C[C@H]1CN2CC[C@H]1C[C@H]2[C@H](OC(=O)OCC)c1ccnc2ccc(OC)cc12 [Quinine ethyl carbonate] | 1.01 (inactive) |
| S=C(NC1CCCCC1)N1CCC(c2cnc[nH]2)CC1 [Thioperamide maleate] | 0.951 (inactive) |
| N#Cc1sc2c(=O)c3ccccc3c(=O)c=2sc1C#N | 1.02 (inactive) |
| CC(=O)OC1CN2CCC1CC2 (centres undefined) [Aceclidine hydrochloride] | 0.951 (inactive) |
| C1=Cc2cccc3cccc1c23 [Acenaphthylene] | 1.02 (inactive) |
| CS(=O)(=O)c1ccc(C(=O)C2C(=O)CCCC2=O)c([N+](=O)[O-])c1 | 0.973 (inactive) |
| CCN(CC)CCOC(=O)C(O)(c1ccccc1)c1ccccc1 [Benactyzine hydrochloride] | 0.986 (inactive) |
| c1ccc2c(c1)Nc1ccccc1S2 [Phenothiazine] | 1.03 (inactive) |
| CCC1(C)CC(=O)NC(=O)C1 [Bemegride] | 0.986 (inactive) |
| CNC(=O)/C=C(\C)OP(=O)(OC)OC | 1.05 (inactive) |
| CC[N+]1(C)CCCC(OC(=O)C(O)(c2ccccc2)c2ccccc2)C1 (centres undefined) [Pipenzolate bromide] | 0.988 (inactive) |
| CC(C)(C)c1ccc(CSc2cnn(C(C)(C)C)c(=O)c2Cl)cc1 | 1.04 (inactive) |
| CSc1nc(NC(C)C)nc(NC(C)C)n1 | 1.01 (inactive) |
| O=C(Nc1ccc(F)cc1F)c1cccnc1Oc1cccc(C(F)(F)F)c1 | 1.03 (inactive) |
| O=C(CCCN1CCC2(CC1)C(=O)NCN2c1ccccc1)c1ccc(F)cc1 [Spiperone] | 1.01 (inactive) |
| CCOCN(C(=O)CCl)c1c(C)cccc1CC | 0.88 (inactive) |
| ClC1C(Cl)C(Cl)C(Cl)C(Cl)C1Cl (centres undefined) | 1.02 (inactive) |
| CCSC(C)CC1CC(=O)C(/C(CC)=N/OC/C=C/Cl)=C(O)C1 (mixture of isomers) | 1 (inactive) |
| O=P1(N(CCCl)CCCl)NCCCO1 (centres undefined) [Cyclophosphamide] | 1.02 (inactive) |

| Structure (SMILES) | fold change of Cadaverine concentration |
| --- | --- |
| CN1[C@@H]2C[C@@H](OC(=O)[C@H](CO)c3ccccc3)C[C@H]1[C@@H]1O[C@@H]12 [Scopolamine hydrochloride] | 0.948 (inactive) |
| COP(=S)(OC)SCN1C(=O)c2ccccc2C1=O | 0.997 (inactive) |
| CC(C)N(C)S(=O)(=O)NC(=O)c1cc(-n2c(=O)cc(C(F)(F)F)n(C)c2=O)c(F)cc1Cl | 1.01 (inactive) |
| CN/C(=N/CC1CCOC1)N[N+](=O)[O-] (centres undefined) | 0.992 (inactive) |
| CC(=O)O[C@H]1C[C@H](O[C@H]2[C@@H](O)C[C@H](O[C@H]3[C@@H](O)C[C@H](O[C@H]4CC[C@@]5(C)[C@H](CC[C@@H]6[C@@H]5C[C@@H](O)[C@]5(C)[C@@H](C7=CC(=O)OC7)CC[C@]65O)C4)O[C@@H]3C)O[C@@H]2C)O[C@H](C)[C@H]1O[C@@H]1O[C@H](CO)[C@@H](O)[C@H](O)[C@H]1O [Lanatoside C] | 1.02 (inactive) |
| NC(=O)C[S+]([O-])C(c1ccccc1)c1ccccc1 (centres undefined) [Modafinil] | 0.99 (inactive) |
| CCn1cc(C(=O)O)c(=O)c2cc3c(cc21)OCO3 [Oxolinic acid] | 0.227 (active) |
| c1ccc2c(c1)cc1ccc3cccc4ccc2c1c34 [Benzo[a]pyrene] | 1 (inactive) |
| CCNC(=O)NC(=O)/C(C#N)=N/OC | 1.06 (inactive) |
| CNC(=O)Oc1ccc2c(c1)[C@]1(C)CCN(C)[C@@H]1N2C [Eserine hemisulfate salt] | 0.999 (inactive) |
| Oc1ccc2c3c1O[C@H]1[C@@H](O)CC[C@@]4(O)[C@@H](C2)N(CC2CCC2)CC[C@]314 [Nalbuphine hydrochloride] | 1.01 (inactive) |
| CON(C)C(=O)Nc1ccc(Cl)c(Cl)c1 | 1.02 (inactive) |
| C=CC(N)=O [Acrylamide] | 1.04 (inactive) |
| Nc1ccncc1 [Dalfampridine] | 0.957 (inactive) |
| CC(=O)O[C@H]1C[C@@H]2CC[C@@H]3[C@H](CC[C@@]4(C)[C@H]3C[C@H]([N+]3(C)CCCCC3)[C@@H]4OC(C)=O)[C@@]2(C)C[C@@H]1[N+]1(C)CCCCC1 [Pancuronium bromide] | 0.957 (inactive) |
| CC(C)(C)C(O)(CCc1ccc(Cl)cc1)Cn1cncn1 (centres undefined) | 1.01 (inactive) |
| CCNC1(c2cccs2)CCCCC1=O (centres undefined) [Tiletamine hydrochloride] | 0.995 (inactive) |
| COc1ccc(OC)c(C(O)C(C)N)c1 (centres undefined) [Methoxamine hydrochloride] | 0.968 (inactive) |
